Laboratory results published in PubChem BioAssay.

test: RPMI8226 myeloma cell viability, profiling panel, resazurin fluorescence, basal, 24 h, PK04 Diversity Set (AID 1180); conditions: higher = more signal;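 further: RPMI8826 multiple myeloma cell line at 5000 cells per well; test concentration not given here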

| SMILES | z-score |
| --- | --- |
| COc1ccc([Si](C)(C)[C@@H]2[C@@H](CCO)O[C@]3(C(=O)N(Cc4ccccc4)c4ccc(N5CCCCC5=O)cc43)[C@H]2C)cc1 | -2.29 |
| C#CCNS(=O)(=O)N(C)C | 0.544 |
| COCCCNC(=O)[C@]1(CCS(=O)(=O)c2ccccc2)N=C(c2ccc(OCCCO)cc2)O[C@@H]1c1ccccc1 | -0.0847 |
| CC(=O)NCCCC[C@@H]1NC(=O)[C@@H]2C[C@H](C(=O)NCCCC[N+](C)(C)C)[C@H](c3cccc(OCCO)c3)N2C1=O | -0.803 |
| CCCC[C@@H](O)C1=C(COc2ccccc2)Cn2c(=O)n(-c3ccccc3)c(=O)n2[C@H]1CO | 0.539 |
| C=CCOC(=O)[C@H]1[C@@H]2C(=O)O[C@@H](c3ccccc3)[C@@H](c3ccccc3)N2[C@@H](c2ccc(OCCOC(=O)[C@H]3C[C@H]4C(=O)N[C@@H](CCCCN(C)C)C(=O)N4[C@H]3c3ccc(O)cc3)cc2)[C@]12C(=O)Nc1ccccc12 | 0.828 |
| C=CCNC(=O)[C@H]1[C@@H]2C(=O)O[C@@H](c3ccccc3)[C@@H](c3ccccc3)N2[C@@H](c2ccc(OCCO)cc2)[C@]12C(=O)N(C(=O)OCCOC)c1ccc(C#CC3=CCCCC3)cc12 | 0.136 |
| COC(=O)[C@@]1(Cc2ccccc2)[C@H]2c3cc(C(=O)N4CCCC4)n(Cc4ccc(OC(F)(F)F)cc4)c3C[C@H]2CN1C(=O)c1ccccc1 | -2.62 |
| COc1ccc([Si](C)(C)[C@H]2[C@H](CCn3cc(CCO)nn3)O[C@@]3(C(=O)N(Cc4cccc(N5C(=O)c6cccc7cccc5c67)c4)c4ccccc43)[C@@H]2C)cc1 | -5.82 |
